Potency and activity change, negative = cytotoxic data for 40 compounds are collected here from PubChem BioAssay (NCATS).

Records with an inconclusive call do not appear. A call without a number means that no potency is given here. Calls of active or inactive are those of the source. The call rests on the fitted dose curve; in most records, active means well fitted cell-killing curve with a large enough effect; inconclusive means small, poorly fitted or top-dose-only effect; inactive means flat fitted curve, though single readings scatter.
Potency means the concentration at half of the fitted maximal effect.

The assay is described as follows: qHTS of pediatric cancer cell lines to identify multiple opportunities for drug repurposing: Primary screen for U-2 OS cells (AID 1347096). Further: nearly all actives have a fitted effect of over 50% in size. The note with it: U-2 OS viability, CellTiter-Glo luminescence, 48 h; series mostly up to 46 µM. An excerpt:
Drug repurposing or repositioning has been offered as a strategy for drug development in oncology programs. This approach has special potential for childhood cancers and other rare or orphan diseases, where the expected return on new drug development has been a disincentive to pharmaceuticals.
In this project we exploit the poly-pharmacology of drugs to discover new indications via phenotypic screening of a panel of 19 well-characterized cell lines derived from solid tumors seen in children and adolescents. The goal is to identify approved drugs with previously unrecognized anticancer properties that has the potential to reveal new mechanisms and biological processes involved in carcinogenesis or drug resistance. We employed a titration-based paradigm (quantitative high-throughput screening or qHTS), where all compounds were tested at multiple concentrations for their effect on cell viability. Concentration-response curves (CRCs) were derived directly from the primary screen, and both potency and efficacy values were used to identify compounds with robust bioactivity profiles. We screened the NIH Chemical Genomics Center (NCGC) Pharmaceutical Collection (NPC) and Mechanism Interrogation Plate (MIPE) small molecule collections of approved and investigational compounds against these cell lines; and measured metabolically active cells after 48 hours of compound treatment as a proxy for cell viability.
Assay Submitter: Nathalia J. Martinez, National Center for Advancing Translational Sciences, National Institutes of Health, Rockville, MD, USA; email: natalia.martinez@nih.gov
[1] Shen, M et al. Quantitative high-throughput phenotypic screening of pediatric cancer cell lines identifies multiple opportunities for drug repurposing. Oncotarget 2017 Dec 19;9(4):4758-4772. PMID 29435139.
The cells were obtained from University of North Carolina (UNC), Pediatric Preclinical Testing Program (PPT), and Coriell Institute (CI).
qHTS cell viability assay:
Cells were assayed in growth media at a density of 500-1,000 cells/well. Five microliters of cells were dispensed into 1,536-well, white, solid-bottom, TC-treated plates (Greiner Bio One) using a multidrop dispenser and incubated at 37 degrees C, 5% CO2, under a humidified atmosphere for 5 hours. Twenty-three nanoliters of compounds and controls (neutral control DMSO or positive control bortezomib at final concentration of 2.3 µM) were subsequently transferred by Kalypsys pintool. For primary screens, the MIPE collection was tested at 11-point dilutions (final concentrations range from 0.78 nM to 46 µM) and the NPC collection at 8-point dilutions (final concentrations range from 0.59 nM to 46 µM). Compounds tested in follow-up screens were assayed at 11-point dilutions. Cells were incubated for 48 hours, followed by addition of 3 µL of CellTiter-Glo (Promega). After a 15 min incubation at room temperature, samples were analyzed for luminescence intensity using a ViewLux High-throughput CCD imager equipped with clear filters.
A general note: In qHTS, concentration-response curves come from the screen itself.
Consider `COC(=O)[C@@H](N)Cc1ccc(O)c(O)c1`, for which the Potency result was “inactive”.
Same read-out and setting: as for `Cc1ccc(/C(=C\CN2CCCC2)c2ccccn2)cc1`, the entry is “inactive”; as for `NC1=NCC2c3ccccc3Cc3ccccc3N12` (stereo not given), “inactive”; as for `O=C(CCNNC(=O)c1ccncc1)NCc1ccccc1`, “inactive”.
Turning to `Cc1nc2c([nH]1)c(=O)n(C)c(=O)n2Cc1ccco1`, the Potency result is “inactive”.
As for `C=CCc1ccccc1OCC(O)CNC(C)C` (stereo not given), the Potency result was “inactive”.
Take `COc1ccc2c(c1OC)C(=O)O[C@@H]2[C@H]1c2c(cc3c(c2OC)OCO3)CCN1C`: the Potency result is “inactive”.
On the same count and under the same terms, then `CCN1CCC[C@H]1CNC(=O)c1c(O)c(Cl)cc(Cl)c1OC`, with “inactive”; and `CC(=O)[C@]1(O)Cc2c(O)c3c(c(O)c2[C@@H](O[C@H]2C[C@H](N)[C@H](O)[C@H](C)O2)C1)C(=O)c1ccccc1C3=O`, with 6.68 µM (active).
The same measure, in the same setting: then `COc1ccc([C@@H]2Sc3ccccc3N(CCN(C)C)C(=O)[C@@H]2OC(C)=O)cc1`, with “inactive”; and `CCOC(=O)c1cnc2c(cnn2CC)c1NN=C(C)C`, with “inactive”; and `CCCCCCCC/C=C\CCCCCCCC(=O)NCc1ccc(O)c(OC)c1`, with “inactive”.
On the same count and under the same terms, as for `c1cnc(N2CCN(Cc3ccc4c(c3)OCO4)CC2)nc1`, the entry is “inactive”.
Regarding `CCCCCN(CCCCC)C(=O)C(CCC(=O)O)NC(=O)c1ccc(Cl)c(Cl)c1` (stereo not given), the Potency entry is “inactive”.
With `COCCc1ccc(OCC(O)CNC(C)C)cc1` (stereo not given), the Potency entry was “inactive”.
On the same count and under the same terms, as for `NC/C=C/C(=O)O`, the entry is “inactive”; as for `CC(C)NNC(=O)c1ccncc1`, “inactive”; as for `CCN(CC)CC(=O)Nc1c(C)cccc1C`, “inactive”.
As to `CN(C)CC[C@@H](c1ccc(Br)cc1)c1ccccn1`, the Potency result was “inactive”.
Still for that read-out and setting: then `Cc1cccc(C)c1NC(=O)C(C)N` (stereo not given), with “inactive”; and `NC(=O)N1c2ccccc2C=Cc2ccccc21`, with “inactive”; and `C[N+](C)(C)CCOC(=O)CCC(=O)OCC[N+](C)(C)C`, with “inactive”.
Regarding `COc1ccc(CN(CCN(C)C)c2ccccn2)cc1`, the Potency entry is “inactive”.
On the same count and under the same terms, as for `CCOC(=O)C1=C(C)NC(C)=C(C(=O)OC)C1c1cccc(Cl)c1Cl` (stereo not given), the entry is “inactive”; as for `CN(C)CCN(Cc1cccs1)c1ccccn1`, “inactive”; as for `COc1cc2c(cc1OC)-c1cc(=Nc3c(C)cc(C)cc3C)n(C)c(=O)n1CC2`, “inactive”.
Regarding `CC(=O)Nc1nnc(S(N)(=O)=O)s1`, the Potency entry is “inactive”.
`C#CCN(C)CCCOc1ccc(Cl)cc1Cl`: the Potency entry is “inactive”.
Still for that read-out and setting: as for `CNCCC(Oc1ccccc1OC)c1ccccc1` (stereo not given), the entry is “inactive”; as for `Cc1ccc(=O)n(-c2ccccc2)c1`, “inactive”.
Take `CCCN(CCC)CCc1cccc2c1CC(=O)N2`: the Potency entry is “inactive”.
`CC(C)NCC(O)c1cc(O)cc(O)c1` (stereo not given): the Potency entry was “inactive”.
In the case of `CCCNC(C)C(=O)Nc1ccccc1C` (stereo not given), the Potency result is “inactive”.
Consider `NCCCNCCSP(=O)(O)O`, for which the activity change, negative = cytotoxic was 2.93% [at 9.22 µM] (inactive).
As for `CCO/C([O-])=N/c1c[n+](N2CCOCC2)no1`, the Potency entry was “inactive”.
As for `CC(C)(Oc1ccc(CCNC(=O)c2ccc(Cl)cc2)cc1)C(=O)O`, the Potency entry was “inactive”.
On the same count and under the same terms, as for `NC(=Nc1ccccc1)Nc1ccccc1`, the entry is “inactive”.
For `OC(CCN1CCCCC1)(c1ccccc1)C1CCCCC1` (stereo not given), the Potency result is “inactive”.
As to `CC(N=C(NC#N)Nc1ccncc1)C(C)(C)C` (stereo not given), the Potency entry was “inactive”.
Same read-out and setting: then `Cc1ccc(Cl)c(Nc2ccccc2C(=O)O)c1Cl`, with “inactive”.
